Screening results from PubChem BioAssay.
In the library only some 7.1% were active in any assay of this set; here they are far more common.
MCF10A rereplic = inducers of DNA re-replication in MCF 10A breast cells; 350,000 compounds, 2.9% hits; Potency, µM (top dose mostly 46.1 µM), for the others: at the highest dose activity, positive = re-replication, actives largely listed as activators; MCF 10A DNA re-replication, Hoechst nuclear intensity, 48 h; further: % of control where 0% means no effect; nearly all actives have a fitted effect of over 50% in size
p53 reactivation = re-activators of mutant p53 | H1299 p53-A138V BP100-luciferase reporter, luminescence, 24 h | Potency, µM (highest dose often 92.2 µM), without a hit: at the highest dose activity change, positive = activation, actives largely listed as activators | 320,000 compounds, 0.063% hits | AID 504706; further: % of control where 0% means no effect; nearly all actives have a fitted effect of over 45% in size
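H1299 (p53-null), stable ts p53-A138V + BP100-Luc; 1000 cells/well, Opti-MEM/10% FBS; cpd 4 pt, 1:5; 24 h, 37 deg C, 5% CO2; detection reagent 10 min RT; luminescence.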
SW480 rerep = induces DNA re-replication in SW480 colon adenocarcinoma cells | SW480 DNA re-replication, Hoechst DNA content imaging, 48 h | Potency, µM (titrated, usually from 46.1 µM), without a hit: at the top dose re-replication activation, usual class: activators | 340,000 compounds, 1.8% hits | AID 624297; further: % of control where 0% means no effect; nearly all actives have a fitted effect of over 55% in size
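Image-based DNA-content assay: after two days of treatment, nuclei were labelled with the DNA dye Hoechst and imaged, and hits were compounds raising the count of nuclei showing high fluorescence intensity.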
ELG1 DNA repair = ELG1-dependent DNA repair inhibition; 330,000 compounds, 2.3% hits; HEK293T ELG1-luciferase reporter, luminescence, 16 h; DNA damage induced by 5-fluorouridine; AID 504467; Potency, µM (titrated, usually from 46.1 µM), for inactives: at the highest dose activity change, negative = inhibition, hits mostly inhibitors; further: on the % scale 0 is the no-effect control and ±100 the full control effect; nearly all actives have a fitted effect of over 55% in size
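Overnight (16 hr) co-exposure of 2,000 cells/well to 5-fluorouridine and compound at 37 °C preceded detection. Luciferase was quantified via ONE-Glo luminescence; loss of signal denotes inhibition.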
ELG1 genotoxic = induces genotoxicity in HEK293T cells with luciferase-tagged ELG1 | HEK293T ELG1-luciferase reporter, luminescence, 16 h | Potency, µM (top dose mostly 46 µM), for the others: top-dose activity change, positive = activation, actives largely listed as activators | 330,000 compounds, 1.3% hits | AID 504466; further: % of control where 0% means no effect; nearly all actives have a fitted effect of over 60% in size
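HEK293T cells expressing luciferase-tagged ELG1 were treated with compound or DMSO for 16 hr at 37°C. Luciferase activity was then read after 30 min with ONE-Glo at room temperature; rising signal flags genetic stress.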
A-T KAP1 phos = potential ataxia-telangiectasia treatment; Potency, µM (series often up to 57.5 µM), for inactives: at the top dose activation, usual class: activators; 320,000 compounds, 0.19% hits; AID 485349; F2112 A-T fibroblasts, KAP-1 phosphorylation AlphaLISA; neocarzinostatin DNA damage 30 min before lysis; further: % of control where 0% means no effect; nearly all actives have a fitted effect of over 45% in size
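ATM-like activity read as KAP-1 phosphorylation via AlphaLISA donor/acceptor antibody pairs after lysis and 6 hr at 25C. Cells were ATM-null patient fibroblasts (F2112, hTERT), dosed 60 min, then exposed to the DSB inducer NCS for 30 min.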
* = called active by the depositor; ? = inconclusive; . = not tested or not shown. The call rests on the fitted dose curve; in most records, active means well fitted curve in the direction sought with a large enough effect; inconclusive means small, poorly fitted or top-dose-only effect, or another doubt; inactive means no such curve, though single readings can be large; an effect the other way counts as inactive or inconclusive. Potency means the concentration at half of the fitted maximal effect.

SMILES | MCF10A rereplic | p53 reactivation | SW480 rerep | ELG1 DNA repair | ELG1 genotoxic | A-T KAP1 phos
O=C(NCC1COc2ccccc2O1)c1cc(S(=O)(=O)N2CCOCC2)c(Cl)cc1Cl (stereo unspecified) | 1.7% | -18.3% | ? | 18.3µM* | -8.5% | 6.9%
CCCCCCc1cc2cc(C(=O)Nc3ccc(OC)cc3)c(=O)oc2cc1O | 0.731µM* | 3.0% | 14.6µM* | ? | -3.9% | 3.0%
CC(=O)N1CCc2c(sc(NC(=O)CCS(=O)(=O)c3ccccc3)c2C(N)=O)C1 | ? | -4.3% | 20.6µM* | 1.6% | 5.0% | -4.8%
CCn1c(SCc2ccc(OC)cc2)nnc1-c1ccncc1 | 20.6µM* | -4.4% | -2.6% | -8.6% | -0.6% | -0.5%
O=C(O)CNC(=O)c1ccc(Oc2c(F)c(F)c(Oc3ccc(C(=O)NCC(=O)O)cc3)c(F)c2F)cc1 | 14.1% | 4.4% | 12.0% | 12.5% | 3.1% | 0.4%
CC1(C)N=C(N)N=C(N)N1c1ccccc1 | ? | -2.0% | 17.4% | -6.6% | -14.6% | -1.5%
Cc1nc2ccccn2c1C(=O)/C=C/c1ccc(F)cc1 | ? | ? | ? | ? | 6.4% | -1.8%
O=C(CSc1nc(=O)[nH]c2c1CCCC2)Nc1ccc(F)cc1F | 1.0% | -6.8% | -42.4% | 19.6% | 0.1% | -12.2%
CC1CC(C)CN(CCCNC(=O)CN2C(=O)c3cccnc3Oc3ccc(Cl)cc32)C1 (stereo unspecified) | -3.0% | -7.7% | 21.4% | 4.9% | -1.6% | 11.1%
O=C(CCS(=O)(=O)c1ccccc1)Nc1ncc([N+](=O)[O-])s1 | 4.61µM* | ? | 7.31µM* | 0.5% | -10.8% | -4.5%
N#Cc1ccc(CN2CCN(C(=O)CNS(=O)(=O)c3ccc4c(c3)OCCCO4)CC2)cc1 | 4.9% | 3.3% | -3.2% | -2.2% | 1.4% | -10.8%
Cc1cc(CSc2ccccc2)ccc1NC(=O)c1ccc(C)c([N+](=O)[O-])c1 | 5.0% | -3.1% | -4.4% | -0.1% | 8.5% | 4.6%
O=C(NCC1(N2CCOCC2)CCCCC1)c1cccc(S(=O)(=O)N2CCc3ccccc3C2)c1 | 14.6µM* | 0.7% | 5.6% | ? | -15.3% | -7.4%
O=C(c1ccc([N+](=O)[O-])cc1)N1CCN(c2ncc(Br)cn2)CC1 | -0.2% | -1.7% | -9.3% | 0.5% | 0.4% | 0.0%
CCN(CC)c1ccc2cc(C(=O)Nc3ccccn3)c(=O)oc2c1 | 1.3µM* | ? | ? | ? | ? | 6.1%
CC(=O)NC(c1ccco1)c1cc(Cl)c2ccc(N3CCCCC3)nc2c1O (stereo unspecified) | . | . | . | . | . | -4.6%
COc1ccc(NC(=O)CN(C)C(=O)CCCN2C(=O)c3cccc4cccc(c34)C2=O)cc1 | 4.7% | -11.1% | 1.9% | -20.8% | 0.7% | 6.4%
Cc1cc(C(=O)N/N=C/c2ccc(C)o2)c2ccccc2n1 | 1.84µM* | 13.8% | 5.8µM* | 0.0% | ? | 1.7%
Cc1cccc(NC(=O)C2C3CCCCC32)c1 (stereo unspecified) | ? | . | 10.9% | ? | ? | 3.4%
CCN1CCc2c(sc(NC(=O)c3ccc(S(=O)(=O)N(CC)c4ccccc4)cc3)c2C(N)=O)C1 | 11.6µM* | -1.3% | ? | 8.3% | ? | -5.1%
CCOC(=O)C1=C(C)NC(=S)NC1c1ccc(-c2cccc(Cl)c2C)o1 (stereo unspecified) | ? | 4.6% | ? | 20.6µM* | -7.1% | 8.4%
CC(=O)N1N=C(c2ccccc2)CC1c1cn(Cc2ccccc2)c2ccccc12 (stereo unspecified) | 20.6µM* | 5.5% | ? | ? | -7.1% | 1.3%
O=C(Nc1nnc(SCc2ccccc2)s1)C1=COCCO1 | 2.1% | 26.2% | -11.0% | ? | ? | -9.8%
CCc1ccc(OCC2c3cc(OC)c(OC)cc3CCN2C(=S)NCCOC)cc1 (stereo unspecified) | 10.1% | 0.1% | -5.4% | 23.1µM* | 0.0% | 3.3%
O=C(c1ccc(Cl)c([N+](=O)[O-])c1)N1CCCc2ccccc21 | -0.5% | 7.0% | 2.4% | ? | 16.4% | 1.4%
SMILES | MCF10A rereplic | p53 reactivation | SW480 rerep | ELG1 DNA repair | ELG1 genotoxic | A-T KAP1 phos
CN(C)S(=O)(=O)c1cccc(NC(=O)C2CCN(S(=O)(=O)c3cccs3)CC2)c1 | 6.8% | -3.7% | -3.3% | 20.6µM* | -7.8% | 5.2%
Cc1cc(/C(N)=N/OC(=O)c2ccc(Cl)cc2)no1 | -0.1% | 14.5% | -1.1% | ? | 11.6µM* | -2.1%
O=C(O)Cc1ccc(NC(=O)c2ccc(NC(=O)C3CC3)cc2)cc1 | 7.0% | -9.7% | 18.5% | 0.7% | -0.4% | 13.0%
O=[N+]([O-])c1cc(-c2nnc(N3CCOCC3)c3ccccc23)ccc1N1CCOCC1 | -1.0% | -0.3% | 3.2% | ? | -12.0% | 4.6%
O=C(NCCN1C(=O)S/C(=C\c2ccc(OC(F)F)cc2)C1=O)C1=COCCO1 | 18.4µM* | 12.9% | 20.6µM* | -10.7% | 0.7% | -9.5%
Cc1ccc(S(=O)(=O)N2CC(O)C[C@H]2C(=O)OCC(=O)Nc2ccc(N3CCCCC3)cc2)cc1C (stereo partly specified) | 13.5% | -0.1% | 2.5% | ? | 4.0% | .
COc1ccc(-c2nc(-c3ccc(Br)o3)no2)cc1 | 0.2% | 33.0% | -1.6% | ? | 1.16µM* | 4.2%
CN(C(=O)c1cccc(NC(=O)C2CCCN(C(=O)OC(C)(C)C)C2)c1)C1CCC1 (stereo unspecified) | ? | 0.4% | 10.3% | ? | -3.1% | -3.2%
CCC1C(c2ccccc2)=CCC(C(=O)O)C1C (stereo unspecified) | 24.1% | . | -2.2% | . | . | .
CCS(=O)(=O)N1CCC(C(=O)Nc2ccc(C(C)=O)cc2)CC1 | -2.2% | -7.5% | -18.4% | 13.0% | -2.3% | 5.0%
CCOC(=O)c1ccc(NC(=S)Nc2ccc3[nH]c(=O)[nH]c3c2)cc1 | -18.0% | 3.2% | ? | ? | 16.0% | 0.2%
COc1ccc(NC(=O)CCSc2ccc3ccccc3n2)cc1 | 10.3µM* | 7.4% | -2.7% | 7.0% | 10.3% | 5.4%
CNC(=S)N1N=C(c2ccccc2)CC1c1ccc(OC)c(OC)c1 (stereo unspecified) | -2.6% | ? | -2.6% | ? | 2.2% | 0.5%
